Activity calls are given as the source filed them.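 Rule for the calls: active = compound lowering absorbance whose fitted half-maximal concentration is at most twice its top valid dose; inconclusive = flat fit with 30 to 70% inhibition, or poor fit; inactive = the rest, including wrong-direction or flat responses.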

The experiment addresses Protein disulfide-isomerase (Homo sapiens) (UniProt P07237). As to the kind of experiment: inhibition of PDI-catalysed insulin clumping – biochemical, turbidity, absorbance, dry powder samples, confirmation (AID 624310).

Sequence of Protein disulfide-isomerase (Homo sapiens) (P07237 whole entry, looked up): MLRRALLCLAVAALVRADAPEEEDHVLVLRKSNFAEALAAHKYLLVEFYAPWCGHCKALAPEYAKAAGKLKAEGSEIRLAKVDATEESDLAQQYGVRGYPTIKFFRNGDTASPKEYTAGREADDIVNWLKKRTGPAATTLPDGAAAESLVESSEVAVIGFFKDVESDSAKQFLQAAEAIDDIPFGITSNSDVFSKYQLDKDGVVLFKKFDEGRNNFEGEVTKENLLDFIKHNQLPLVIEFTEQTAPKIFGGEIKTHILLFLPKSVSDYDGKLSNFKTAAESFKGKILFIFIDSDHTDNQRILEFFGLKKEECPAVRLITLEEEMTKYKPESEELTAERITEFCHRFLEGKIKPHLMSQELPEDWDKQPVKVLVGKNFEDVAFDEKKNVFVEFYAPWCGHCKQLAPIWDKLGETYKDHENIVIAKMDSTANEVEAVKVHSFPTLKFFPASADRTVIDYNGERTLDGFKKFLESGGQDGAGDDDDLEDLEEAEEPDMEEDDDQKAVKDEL

As to `C[C@H]1CN([C@@H](C)CO)C(=O)c2cccc(NS(C)(=O)=O)c2O[C@H]1CN(C)Cc1ccc(Oc2ccccc2)cc1`, the outcome was inactive.

Source of the values: PubChem BioAssay AID624310 (Broad Institute, 2012).
